Here are results for five molecules from PubChem BioAssay (EPA / NIEHS).

Test [1] in a line: ATG_PBREM_CIS: Attagene CIS-FACTORIAL HepG2 Assay for human Phenobarbital-responsive Enhancer Module (PBREM) (AID 2282955). As to conditions: HepG2 PBREM cis-reporter, Attagene multiplexed transcription; actives raise or lower the signal. In a few lines: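 Cells were transfected with cis-element reporter units and treated for 24 h, after which RNA was extracted and reporter transcripts measured by RT-PCR and capillary electrophoresis.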

For test [2], the target named is Paired box protein Pax-6 (Homo sapiens) (UniProt P26367). In words: ATG_Pax6_CIS: Attagene CIS-FACTORIAL HepG2 Assay for human Paired Box 6 (PAX6) (AID 2282956). As to conditions: HepG2 CIS-FACTORIAL PAX6 reporter transcription, RNA readout; actives raise or lower the signal. In a few lines:
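After twenty-four hours of chemical exposure, transfected HepG2 cells are harvested for RNA. Cis-promoter reporter transcripts are amplified, fluorescently labelled and sized by capillary electrophoresis, with gain and loss of signal scored against DMSO.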

Test [3] is described as follows: ATG_PXRE_CIS: Attagene CIS-FACTORIAL HepG2 Assay for human Pregnane X Receptor Element (PXRE) (AID 2282957). Conditions: HepG2 Attagene CIS-FACTORIAL PXRE reporter, mRNA; actives raise or lower the signal. The essentials: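 HepG2 cells transiently transfected with cis-element-driven multiplexed reporter units; after 24 h chemical exposure, reporter mRNA measured by RT-PCR, 6-FAM labelling, HpaI digestion and capillary electrophoresis. Bidirectional fitting relative to DMSO.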

Test [4] can be described thus: ATG_PPRE_CIS: Attagene CIS-FACTORIAL HepG2 Assay for human Peroxisome Proliferator-activated Response Element (PPRE) (AID 2282958). As to conditions: HepG2 PPRE cis-element reporter, Attagene transcription factor profiling; actives raise or lower the signal. In a few lines:
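In this cell-based multiplex, a PPRE cis element drives a reporter sequence in transiently transfected HepG2 cells. Following 24 h treatment, labeled cDNA amplicons are sized and quantified by capillary electrophoresis, with DMSO defining baseline.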

A short description of test [5]: ATG_RORE_CIS: Attagene CIS-FACTORIAL HepG2 Assay for human RAR-related Orphan Receptor Element (RORE) (AID 2282959). As to conditions: HepG2 Attagene cis-factorial RORE reporter, mRNA; actives raise or lower the signal. In a few lines:
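Endogenous factor activity at a cis response element is read as reporter transcript levels in HepG2 cells, 24 h post-dose. Transcripts are quantified by RT-PCR with capillary electrophoresis, and data fitted in both directions against DMSO.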

Test [6] is described as follows: ATG_Sox_CIS: Attagene CIS-FACTORIAL HepG2 Assay for human SRY-box transcription factor (SOX) (AID 2282960). As to conditions: HepG2 Attagene cis-factorial SOX reporter, mRNA; actives raise or lower the signal. In a few lines:
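Measures mRNA induction of a SOX1-associated reporter in HepG2 after 24 h dosing. Fluorescently labelled RT-PCR fragments are separated by capillary electrophoresis, and gain or loss relative to DMSO control is fitted.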

Test [7] addresses Transcription factor Sp1 (Homo sapiens) (UniProt P08047). In words: ATG_Sp1_CIS: Attagene CIS-FACTORIAL HepG2 Assay for human Specificity Protein 1 (Sp1) (AID 2282961). As to conditions: HepG2 Sp1 cis-reporter transcription, actives raise or lower the signal. The essentials:
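Cells: HepG2, transiently transfected with cis-regulated multiplexed reporters. Exposure: 24 h. Detection: reporter transcripts amplified, fluorescently labeled, restriction-digested and sized by capillary electrophoresis. Analysis: bidirectional fit relative to DMSO.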

Test [8] can be described thus: ATG_SREBP_CIS: Attagene CIS-FACTORIAL HepG2 Assay for human Sterol Regulatory Element Binding (SREBP) (AID 2282962). Conditions: HepG2 Attagene cis-factorial SREBP reporter, mRNA; actives raise or lower the signal. The essentials: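 Twenty-four hours after chemical dosing of transfected HepG2 cultures, reporter RNA was converted to cDNA, amplified, end-labelled with 6-FAM and resolved by capillary electrophoresis. Responses were fitted relative to DMSO.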

Test [9] concerns the target Signal transducer and activator of transcription 3 (Homo sapiens) (UniProt P40763). Briefly: ATG_STAT3_CIS: Attagene CIS-FACTORIAL HepG2 Assay for human Signal Transducer and Activator of Transcription 3 (STAT3) (AID 2282963). As to conditions: HepG2, Attagene cis-factorial STAT3 reporter transcription; actives raise or lower the signal. The essentials:
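Endogenous STAT3-responsive cis-element activity was read in transiently transfected HepG2 cells after 24 h treatment. Reporter transcripts were quantified via RT-PCR and capillary electrophoresis, with DMSO as negative control and bidirectional curve fitting.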

Test [10] can be described thus: ATG_TA_CIS: Attagene CIS-FACTORIAL HepG2 Assay for human TA Basal Promoter (AID 2282964). Conditions: HepG2 Attagene CIS-factorial TA basal promoter reporter; actives raise or lower the signal. In a few lines:
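Read-out: fluorescent reporter-transcript fragments resolved by capillary electrophoresis after RT-PCR and HpaI digestion. Source: HepG2 cells carrying transiently transfected multi-reporter cis constructs, treated 24 h. Endpoint fitted bidirectionally relative to DMSO.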

Test [11] in a line: ATG_TCF_b_cat_CIS: Attagene CIS-FACTORIAL HepG2 Assay for human T-Cell-Factor with beta-catenin (TCF/b-cat) (AID 2282965). As to conditions: HepG2 TCF/beta-catenin cis-reporter transcription, actives raise or lower the signal. The essentials:
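Endogenous transcription factor activity is captured through cis-promoter reporter constructs transiently introduced into human HepG2 liver cells. Induced reporter mRNA is measured after 24 h and fitted bidirectionally relative to DMSO.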

Test [12] in a line: ATG_TGFb_CIS: Attagene CIS-FACTORIAL HepG2 Assay for human Transforming Growth Factor (TGF) (AID 2282967). Conditions: HepG2 Attagene CIS TGFb reporter, mRNA transcription; actives raise or lower the signal. In a few lines: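 Transient MRTU transfection of HepG2 (FuGene 6). Dose 24 h. TriZol RNA, oligo(dT) RT, PCR, 6-FAM primer extension, HpaI cut, CE. Bidirectional fit, DMSO = baseline.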

The nature of test [13]: ATG_VDRE_CIS: Attagene CIS-FACTORIAL HepG2 Assay for human Vitamin D Receptor Element (VDRE) (AID 2282968). Conditions: HepG2 VDRE cis-reporter transcription, actives raise or lower the signal. In a few lines: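 Reporter mRNA induction, quantified by capillary electrophoresis of fluorescently labelled RT-PCR products, was read 24 h after dosing HepG2 cells carrying transiently transfected cis-regulated reporter units; gain or loss relative to DMSO.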

The target of test [14] is Nuclear receptor subfamily 1 group I member 3 (Homo sapiens) (UniProt Q14994). In words: ATG_CAR_TRANS: Attagene TRANS-FACTORIAL HepG2 Assay for human Constitutive Androstane Receptor (CAR) (AID 2282969; active = hit-call score of the fitted dose curve at least 0.9, where 1 is the maximum;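 note: activators raise reporter mRNA above DMSO so AC50 marks induction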). As to conditions: HepG2 Attagene TRANS-FACTORIAL CAR reporter. In a few lines: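 Readout is reporter mRNA induction, quantified by fluorescent primer extension and capillary electrophoresis after RT-PCR. Cells were HepG2 transiently carrying chimeric NR-Gal4 constructs with GAL4-UAS reporters, treated for 24 h; activity scored upward from DMSO.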
Sequence of Nuclear receptor subfamily 1 group I member 3 (Homo sapiens) (Q14994 whole entry, looked up, the tested form may be a part): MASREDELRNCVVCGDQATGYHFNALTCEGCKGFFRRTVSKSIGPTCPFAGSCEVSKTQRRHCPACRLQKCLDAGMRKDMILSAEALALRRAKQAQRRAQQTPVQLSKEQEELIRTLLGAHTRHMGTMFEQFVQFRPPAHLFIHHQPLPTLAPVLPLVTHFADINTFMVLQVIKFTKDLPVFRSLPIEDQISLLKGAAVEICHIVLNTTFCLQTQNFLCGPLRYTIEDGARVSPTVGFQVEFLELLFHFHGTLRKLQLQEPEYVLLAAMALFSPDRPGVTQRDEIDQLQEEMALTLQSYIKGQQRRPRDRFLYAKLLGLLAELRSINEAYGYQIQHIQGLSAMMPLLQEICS

Test [15] concerns the target Steroid hormone receptor ERR1 (Homo sapiens) (UniProt P11474). In words: ATG_ERRa_TRANS: Attagene TRANS-FACTORIAL HepG2 Assay for human Estrogen-Related Receptor alpha (ERRa) (AID 2282971; active = hit-call score of the fitted dose curve at least 0.9, where 1 is the maximum). Conditions: HepG2 Attagene TRANS reporter, ERRa transactivation. In a few lines:
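HepG2 cells transiently transfected with GAL4-UAS reporter units and chimeric NR-Gal4 constructs; after 24 hour compound incubation, reporter mRNA quantified by RT-PCR, fluorescent labelling and capillary electrophoresis, gain of signal versus DMSO.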

Test [16] concerns the target X-box-binding protein 1 (Homo sapiens) (UniProt P17861). In words: ATG_Xbp1_CIS: Attagene CIS-FACTORIAL HepG2 Assay for human X-box Binding Protein 1 (XBP1) (AID 2282972). As to conditions: HepG2 XBP1 cis-element reporter, Attagene multiplex; actives raise or lower the signal. The essentials: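 After a 24-hour chemical exposure of HepG2 cells carrying cis-regulated reporters, reporter mRNA levels are assessed. Quantification uses RT-PCR, 6-FAM labelling and capillary electrophoresis. Gain- or loss-of-signal is fitted against DMSO.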

A short description of test [17]: ATG_M_19_TRANS: Attagene TRANS-FACTORIAL HepG2 Assay for M19 Transcription Factor (Internal Marker) (AID 2282974; active = hit-call score of the fitted dose curve at least 0.9, where 1 is the maximum). Conditions: HepG2 Attagene TRANS-FACTORIAL M19 internal marker reporter. In a few lines:
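Reporter mRNA induction was measured in transfected HepG2 cells 24 h after dosing. Endpoint fitted upward relative to DMSO and serves as a background control within the multiplexed TRANS panel.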

Test [18] in a line: ATG_TAL_CIS: Attagene CIS-FACTORIAL HepG2 Assay for human TAL Basal Promoter (AID 2282966).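 Note: background control endpoint measuring basal TAL promoter reporter mRNA not a specific factor.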 As to conditions: HepG2 Attagene cis-factorial TAL promoter reporter; actives raise or lower the signal. The essentials:
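HepG2 cells transiently transfected with multiplexed cis-promoter reporter units, dosed 24 h. Reporter mRNA quantified by RT-PCR, 6-FAM labelling, HpaI digestion and capillary electrophoresis; TAL basal promoter serves as background control, fitted bidirectionally versus DMSO.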

For test [19], the target named is Estrogen receptor (Homo sapiens) (UniProt P03372). Briefly: ATG_ERa_TRANS: Attagene TRANS-FACTORIAL HepG2 Assay for human Estrogen Receptor alpha (ERa) (AID 2282970; active = hit-call score of the fitted dose curve at least 0.9, where 1 is the maximum). As to conditions: HepG2 Attagene TRANS ERa GAL4 reporter, mRNA. In a few lines: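 HepG2 cells transiently transfected with multiplexed GAL4-UAS reporter units read out chimeric NR-Gal4 activity. After 24 h compound exposure, reporter mRNA was quantified by RT-PCR, 6-FAM labeling, HpaI digestion and capillary electrophoresis, relative to DMSO.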
Sequence of Estrogen receptor (Homo sapiens) (P03372 whole entry, looked up, the tested form may be a part): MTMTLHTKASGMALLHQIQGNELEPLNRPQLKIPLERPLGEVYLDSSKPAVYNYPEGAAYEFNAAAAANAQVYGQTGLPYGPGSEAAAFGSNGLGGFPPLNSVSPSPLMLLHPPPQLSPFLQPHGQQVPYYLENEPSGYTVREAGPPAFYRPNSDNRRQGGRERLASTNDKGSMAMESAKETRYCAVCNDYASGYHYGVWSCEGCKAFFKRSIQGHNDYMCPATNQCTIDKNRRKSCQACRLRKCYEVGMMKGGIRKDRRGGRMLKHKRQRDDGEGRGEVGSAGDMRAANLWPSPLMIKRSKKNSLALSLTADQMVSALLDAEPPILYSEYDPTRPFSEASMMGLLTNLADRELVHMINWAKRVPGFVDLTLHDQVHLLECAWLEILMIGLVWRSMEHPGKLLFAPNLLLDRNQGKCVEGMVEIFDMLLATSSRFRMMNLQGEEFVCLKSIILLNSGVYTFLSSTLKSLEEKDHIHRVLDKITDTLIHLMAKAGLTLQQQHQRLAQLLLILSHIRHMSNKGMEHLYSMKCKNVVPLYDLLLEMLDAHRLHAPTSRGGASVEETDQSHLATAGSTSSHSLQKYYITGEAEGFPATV

The structures appear in SMILES notation. Inconclusive results are not listed. The source made the active and inactive calls. Rule for the calls, unless noted: active = hit-call score of the fitted dose curve at least 0.9, where 1 is the maximum; inactive = score below 0.9.

What is called AC50 is the concentration giving half of the maximal activity seen.

Sequence of Signal transducer and activator of transcription 3 (Homo sapiens) (P40763 whole entry, looked up): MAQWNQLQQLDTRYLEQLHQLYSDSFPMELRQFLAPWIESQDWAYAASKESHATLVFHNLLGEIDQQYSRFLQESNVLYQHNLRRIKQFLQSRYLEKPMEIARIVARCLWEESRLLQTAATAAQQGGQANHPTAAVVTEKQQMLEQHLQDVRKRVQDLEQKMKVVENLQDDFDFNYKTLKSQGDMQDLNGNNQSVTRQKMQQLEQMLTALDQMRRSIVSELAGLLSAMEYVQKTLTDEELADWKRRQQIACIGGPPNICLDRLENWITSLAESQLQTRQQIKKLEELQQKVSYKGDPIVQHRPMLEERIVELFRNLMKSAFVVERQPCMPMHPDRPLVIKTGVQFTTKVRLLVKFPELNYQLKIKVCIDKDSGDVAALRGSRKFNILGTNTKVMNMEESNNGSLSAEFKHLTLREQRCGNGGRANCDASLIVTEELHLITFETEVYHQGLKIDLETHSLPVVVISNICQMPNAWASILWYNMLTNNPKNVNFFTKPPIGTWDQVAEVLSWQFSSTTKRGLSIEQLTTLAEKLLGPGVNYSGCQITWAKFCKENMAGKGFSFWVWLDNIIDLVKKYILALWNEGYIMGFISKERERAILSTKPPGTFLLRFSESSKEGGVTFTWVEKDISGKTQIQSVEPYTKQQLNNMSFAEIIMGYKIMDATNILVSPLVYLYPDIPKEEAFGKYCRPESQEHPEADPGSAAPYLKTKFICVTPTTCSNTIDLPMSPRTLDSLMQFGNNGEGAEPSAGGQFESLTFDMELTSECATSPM
Sequence of Paired box protein Pax-6 (Homo sapiens) (P26367 whole entry, looked up): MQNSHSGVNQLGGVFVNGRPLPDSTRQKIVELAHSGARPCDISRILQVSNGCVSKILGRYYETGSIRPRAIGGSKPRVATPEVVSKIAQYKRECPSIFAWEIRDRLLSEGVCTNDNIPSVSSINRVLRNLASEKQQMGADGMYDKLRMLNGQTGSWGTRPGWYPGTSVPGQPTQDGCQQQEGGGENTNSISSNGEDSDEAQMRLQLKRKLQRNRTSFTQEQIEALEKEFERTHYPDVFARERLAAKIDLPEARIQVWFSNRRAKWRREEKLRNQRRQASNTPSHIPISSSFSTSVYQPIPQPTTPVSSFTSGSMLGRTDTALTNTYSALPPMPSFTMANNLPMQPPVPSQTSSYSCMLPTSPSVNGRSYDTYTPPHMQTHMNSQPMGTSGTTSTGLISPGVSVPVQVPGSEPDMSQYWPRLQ
Sequence of Steroid hormone receptor ERR1 (Homo sapiens) (P11474 whole entry, looked up, the tested form may be a part): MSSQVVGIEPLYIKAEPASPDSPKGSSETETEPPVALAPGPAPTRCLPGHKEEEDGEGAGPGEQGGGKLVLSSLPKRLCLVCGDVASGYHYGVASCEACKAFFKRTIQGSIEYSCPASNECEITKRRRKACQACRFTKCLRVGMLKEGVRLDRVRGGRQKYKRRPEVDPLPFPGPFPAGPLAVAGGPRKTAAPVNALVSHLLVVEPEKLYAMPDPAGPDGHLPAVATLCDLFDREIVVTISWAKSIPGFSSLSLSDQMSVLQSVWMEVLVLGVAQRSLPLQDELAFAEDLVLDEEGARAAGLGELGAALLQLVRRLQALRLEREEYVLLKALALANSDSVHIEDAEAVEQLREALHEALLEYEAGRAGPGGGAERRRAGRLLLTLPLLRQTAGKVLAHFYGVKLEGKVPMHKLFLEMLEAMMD
Sequence of Transcription factor Sp1 (Homo sapiens) (P08047 whole entry, looked up): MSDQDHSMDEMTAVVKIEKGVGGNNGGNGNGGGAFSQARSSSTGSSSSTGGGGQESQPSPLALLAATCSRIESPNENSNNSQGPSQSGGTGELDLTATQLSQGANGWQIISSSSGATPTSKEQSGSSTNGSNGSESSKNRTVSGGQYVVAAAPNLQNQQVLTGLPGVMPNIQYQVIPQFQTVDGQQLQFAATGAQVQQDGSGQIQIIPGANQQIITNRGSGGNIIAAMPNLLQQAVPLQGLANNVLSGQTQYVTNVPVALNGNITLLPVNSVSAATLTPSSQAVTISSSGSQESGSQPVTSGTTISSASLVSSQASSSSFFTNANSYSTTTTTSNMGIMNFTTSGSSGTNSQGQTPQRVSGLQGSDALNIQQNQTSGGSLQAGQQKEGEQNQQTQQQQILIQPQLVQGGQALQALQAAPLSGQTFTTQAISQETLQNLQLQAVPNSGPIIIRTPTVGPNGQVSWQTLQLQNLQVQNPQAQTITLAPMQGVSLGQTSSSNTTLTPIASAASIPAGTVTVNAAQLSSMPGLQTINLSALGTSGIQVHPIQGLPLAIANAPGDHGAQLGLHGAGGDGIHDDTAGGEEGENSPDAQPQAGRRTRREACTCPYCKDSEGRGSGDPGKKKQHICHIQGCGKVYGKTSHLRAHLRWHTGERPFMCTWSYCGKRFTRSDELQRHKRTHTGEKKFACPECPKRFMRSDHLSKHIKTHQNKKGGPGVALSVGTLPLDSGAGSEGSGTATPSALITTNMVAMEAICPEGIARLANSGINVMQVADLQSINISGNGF
Sequence of X-box-binding protein 1 (Homo sapiens) (P17861 whole entry, looked up): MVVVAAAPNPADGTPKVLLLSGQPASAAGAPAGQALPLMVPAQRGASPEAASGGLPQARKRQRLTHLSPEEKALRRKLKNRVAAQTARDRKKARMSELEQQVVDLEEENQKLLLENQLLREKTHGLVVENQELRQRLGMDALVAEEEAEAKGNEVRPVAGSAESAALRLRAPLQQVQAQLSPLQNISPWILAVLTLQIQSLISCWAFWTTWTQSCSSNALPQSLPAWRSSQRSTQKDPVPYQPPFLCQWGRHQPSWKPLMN

On to `CC(C)(C)c1cc(CCC(=O)OCCSCCOC(=O)CCc2cc(C(C)(C)C)c(O)c(C(C)(C)C)c2)cc(C(C)(C)C)c1O`, for which the outcome in test [1], in test [2], in [3], in test [4], in test [5] and in test [6] was inactive. For the same molecule, the call in [7], in [8], in [9], in [10], in test [11] and in test [12] was inactive. Further, the molecule was classed as inactive in test [13], in test [14], in test [15], in [16] and in test [17].

Regarding `O=C1OCc2ccccc21`, the result in test [1], in test [2], in test [3], in test [4], in test [5] and in test [6] was inactive. For the same molecule, the molecule was classed as inactive in [7], in test [8], in test [10], in [13], in [16] and in test [17].

Regarding `O=C(O)c1cc2ccccc2cc1O`, the outcome in [1], in [2], in [5], in test [6], in test [7] and in test [10] was inactive. Further, the call in [11], in test [18], in test [12], in test [13], in test [19] and in [15] was inactive. Further, in [16], the outcome was inactive. The AC50 in test [3] was 54.4 µM (active); in test [4], 52 µM (active).

Regarding `Cc1cc(N)n(-c2ccccc2)n1`, the outcome in [1], in test [2], in test [4], in test [5], in test [6] and in [8] was inactive. The result in [9], in [10], in [11], in test [18], in test [12] and in [13] was inactive. Also, the outcome in test [14], in [15] and in [16] was inactive. Moreover, the AC50 in test [3] is 39.5 µM (active).

Consider `CC(C)N1C(=O)c2ccccc2C1=O`, for which the result in test [1], in test [2], in test [4], in [5], in test [6] and in test [8] was inactive. Further, the call in test [9], in test [10], in test [11], in test [18], in test [12] and in [13] was inactive. Moreover, the call in test [14] and in test [16] was inactive. For the same molecule, the AC50 in test [3] was 37.2 µM (active); in [19], 42.8 µM (active).
